# Pf growth 48h: inhibits P. falciparum growth in the first generation, 48 h. actives 5.9% (n = 310,000). Potency, µM (highest dose often 28.7 µM), without a hit: at the highest dose activity change, negative = inhibition, actives largely listed as inhibitors. P. falciparum luciferase growth in erythrocytes, 48 h; further: potency means the concentration at half of the fitted maximal effect; on the % scale 0 is the no-effect control and ±100 the full control effect
#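 Here the parasites carry a stable luciferase gene and grow inside erythrocytes in Albumax-based RPMI medium with compound for one erythrocytic cycle. Activity is scored as loss of luminescent signal.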
# Shiga toxin inh: inhibitors of Shiga toxin in Vero cells; Vero cells, Shiga toxin protein synthesis inhibition reporter; inhibition, % at 38.7 µM; actives 9.2% (n = 290,000); AID 2315; in the data active means inhibition mostly above about 28%, no sharp cut-off; inactive means mostly below about 43%; further: 0% is about no effect
# Lassa entry inh: blocks Lassa virus binding to or entry into cells | Lassa virus pseudotype entry inhibition, cell reporter | Potency, µM (titrated, usually from 37.9 µM), for inactives: top-dose activity change, negative = inhibition, hits mostly inhibitors | actives 1.2% (n = 300,000); calls by dose curve; tested in HEK293 cells; further: potency means the concentration at half of the fitted maximal effect; on the % scale 0 is the no-effect control and ±100 the full control effect; nearly all actives have a fitted effect of over 50% in size
# MARV entry inh: blocks Marburg virus binding to or entry into cells; Marburg virus pseudotyped entry inhibition, cell reporter; actives 1.8% (n = 300,000); Potency, µM (titrated, usually from 37.8 µM), for inactives: at the top dose activity change, negative = inhibition, most hits filed as inhibitors; calls by dose curve; tested in HEK293 cells; further: potency means the concentration at half of the fitted maximal effect; on the % scale 0 is the no-effect control and ±100 the full control effect
# Pf growth 96h: P. falciparum growth inhibition at 96 hours; P. falciparum luciferase reporter growth, 96 h; Potency, µM (top dose mostly 28.7 µM), for the others: top-dose activity change, negative = inhibition, actives largely listed as inhibitors; actives 6.9% (n = 320,000); AID 504834; further: potency means the concentration at half of the fitted maximal effect; on the % scale 0 is the no-effect control and ±100 the full control effect
#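 Infected RBCs, 2% Hct / 0.05% parasitemia final; luciferase-reporter P. falciparum; cpd 96 h, 37 C, 5% CO2; luciferase detection reagent; luminescence.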
# Cycloheximide cs: counter-screen hit for Shiga toxin inhibitors, cycloheximide | cell reporter, cycloheximide protein synthesis inhibition counterscreen | max response, % | actives 12% (n = 300,000) | AID 2314; in the data active means max response mostly above about 13%, no sharp cut-off; inactive means mostly below about 14%; further: read at 38.3 µM for the half of the compounds with a filed dose; 0% is about no effect
# * hit, by the source's call; u = inconclusive; x = not tested or not shown; [ ] = remark or other dose. Most compounds without a hit are left out; they make up all but 19% or so of the library. Unless noted, the call rests on the fitted dose curve; in most records, active means well fitted inhibition curve with a large enough effect; inconclusive means small, poorly fitted or top-dose-only effect, or another doubt; inactive means no such curve, though single readings can be large or run the other way.
SMILES,Pf growth 48h,Shiga toxin inh,Lassa entry inh,MARV entry inh,Pf growth 96h,Cycloheximide cs
O=C(Nc1cccc(S(=O)(=O)C(F)F)c1)c1ccc(S(=O)(=O)N2CCCC2)cc1,-20.8%,-3.4,5.01µM*,u,-11.7%,-3.7
CCC(=O)c1ccc(OCC(=O)N2CCCC2)c(OC)c1,-8.4%,-9.8,x,x,u,-3.2
CCOC(=O)C1(Cc2cccc(OC)c2)CCN(Cc2cccc(OCC)c2O)CC1,-22.9%,-5.1,-24.3%[46.1 µM],7.08µM*,-13.9%,-1.0
CCCc1nc2ccc(NC(=O)c3cccs3)cc2c(=O)n1Cc1ccc(Cl)cc1,0.465µM*,9.7,-0.8%,1.9%,2.2%,8.6
O=C(NCC(c1ccco1)N1CCCC1)c1cn(-c2ccccc2)nc1-c1ccc(F)cc1 (centres undefined),u,x,u,u,8.28µM*,x
Cc1cc(NS(=O)(=O)c2ccc(NC(=O)c3ccco3)cc2)nc(C)n1,x,-13.8,-15.3%,-1.3%,-0.6%,-5.2
Cc1csc(NC(=O)c2nc3nccc(C)n3n2)n1,152.2%,71.9*,4.9%,u,x,18.3*
O=C(COc1ccc(F)cc1)Nc1nc2c(s1)CCCC2,37.6%,70.5,19.5%,1.1%,u,37.6*
COc1ccc(OCCc2nnc(N)s2)cc1,24.1%,-1.8,25.0%,0.9%,56.4%,-2.7
Cc1cc(C)nc(NS(=O)(=O)c2ccc(NC(=O)C3(c4ccccc4)CCCC3)cc2)n1,19.3%,-12.3,-4.0%,7.2%,u,-3.1
c1ccc(Nc2c3c(nc4ccccc24)CCC3)cc1,u,1.1,-37.7%,u,8.9%,1.1
CSc1ccc(Cl)c(C(=O)N2CCOc3ccccc32)c1,-2.3%,-4.0,x,x,-24.7%,-1.9
C=CCNC(=S)NNC(=O)c1csc(C)c1CC,x,-5.4,1.8%,u,u,-2.7
O=C(Nc1nnc(-c2ccccc2Cl)o1)c1ccco1,16.6%,10.6,-5.2%,3.6%,125.3%,8.8
O=C(NC1=NCCS1)c1cccc(NC(=O)c2ccco2)c1,58.2%,5.9,16.5%,22.6%[46.1 µM],7.6%,0.4
COc1ccc(-c2nnn(CC(=O)N(CCO)C(C(=O)NC3CCCC3)c3ccncc3)n2)cc1 (centres undefined),12.1%,24.7,9.3%,-19.8%[46.1 µM],23.1%,-4.9
CCSc1nc2ccccc2n1CC(=O)N1CCCCC1,2.8%,-26.0,7.1%,2.4%,47.5%,6.8
Cc1cc(C)c[n+](CC(=O)c2ccccc2)c1,2.7%,12.8,14.8%[46.1 µM],u,u,0.4
COc1ccc(C2(O)CCN(Cc3nnnn3Cc3ccc(C)cc3)CC2)cc1,u,-12.8,u,u,u,-7.5
c1ccc(COc2ccc(OCCOCCn3cncn3)cc2)cc1,121.3%,79.5*,-4.8%,u,x,56.9*
Oc1oc(-c2ccc(Br)cc2)nc1C=Nc1ccc(Br)cn1,44.0%,15.0,x,x,60.6%,-2.8
CCOC(=O)CC(=O)CSc1nc2c(C)c(C)ccc2cc1C,x,-4.7,u,u,17.1%,-3.2
O=C(Nc1ccccc1N1CCCCC1)c1ccc(-c2cccc(Cl)c2)o1,-83.6%,10.7,6.5%,u,u,2.1
Cc1cc(N/C=C2\CCCCC2=O)no1,42.0%,38.4,2.0%,26.5%,-14.3%,16.1*
CN(Cc1ccccc1)CC(O)COc1ccc(CNCCc2ccncc2)cc1 (centres undefined),5.22µM*,16.7,x,x,-47.2%,-0.4
SMILES,Pf growth 48h,Shiga toxin inh,Lassa entry inh,MARV entry inh,Pf growth 96h,Cycloheximide cs
COc1ccc(Br)cc1C1C2C=CCCC2(C)C(=O)N1Cc1ccccc1 (centres undefined),x,3.0,x,x,x,9.7
CCOc1ccccc1C(=O)Nc1ccccc1O,u,-0.3,10.6%,8.1%,x,-1.6
COc1cccc(C(=O)NN2C(=S)N(c3ccccc3)C(=O)C2CC(N)=O)c1 (centres undefined),146.6%,50.5*,u,29.4%,305.5%,42.6*
Cn1c(COc2ccccc2)nnc1SCc1nc2ccccc2[nH]1,-14.2%,-4.8,26.6%,18.1%,1.47µM*,-3.1
Clc1ccc(OCCCc2nc(-c3ccncc3)no2)c(Cl)c1,43.7%,15.6,-3.3%,-7.9%[46.1 µM],24.3%,16.0
Cc1cccc(NC(=O)CSc2nccn2Cc2ccco2)c1,67.4%,90.8*,-1.9%,u,80.6%,61.6*
COc1ccccc1NC(=O)c1c(NCc2ccc(OC)c(OC)c2OC)sc2c1CCCC2,x,x,-21.6%[46.1 µM],x,x,x
O=C(CCNC(=O)c1ccccc1Cl)NCC1COc2ccccc2O1 (centres undefined),u,x,-1.9%,-16.9%[46.1 µM],0.9%,x
O=C(Nc1nc(-c2ccccn2)cs1)c1cccc(S(=O)(=O)N2CCOCC2)c1,1.04µM*,x,x,x,u,x
CCOc1ccc(NC(=O)[C@@H](NC(=O)c2ccccc2Br)C(C)C)cc1,x,2.2,5.1%,14.2%,14.7µM*,4.8
COc1ccccc1Nc1nc(C)cc(C)n1,1.3%,15.2,u,-8.9%,u,-2.8
COc1cc(COCC(O)CN2CCN(CCN3C(=O)c4cccc5cccc(c45)C3=O)CC2)cc(OC)c1OC (centres undefined),u,-1.2,-10.0%,u,u,-3.1
O=C(N/N=C/c1ccccn1)c1ccc(N/N=C/c2ccccn2)cc1,u,63.4*,x,x,u,28.6*
FC(F)(F)c1ccc(C2[C@H]3CN(Cc4ccc(-c5ccccc5)cc4)[C@H](c4ccccc4)C34CC2(c2ccccc2)C4)cc1 (some centres undefined),u,-3.4,x,x,-99.2%,-1.2
CCCCCC(=O)N1CC2(CC(c3cccc(NC(=O)COc4ccc(Cl)cc4)c3)=NO2)C[C@@H]1C(N)=O (some centres undefined),10.4µM*,-6.0,x,x,13.1µM*,-1.6
C/C(=C\C(=O)c1ccccc1)NCc1ccc(F)cc1,u,109.8*,-1.1%,-3.1%[46.1 µM],u,59.6*
CC(=O)c1cccc(NC(=O)/C=C/c2ccc([N+](=O)[O-])s2)c1,-5.6%,95.9*,7.08µM*,u,u,32.9*
c1ccc(-c2cc3n(c2)CCc2ccccc2-3)cc1,u,49.2*,u,19.4%,-8.6%,14.9*
O=C(CCN1C(=O)c2ccccc2C1=O)NC1=NCCS1,9.5%,-4.9,-13.5%,-15.3%[46.1 µM],13.9%,-1.3
CCN1C(=O)CC(Sc2ccccc2C(=O)O)C1=O (centres undefined),-81.3%,-23.3,13.5%,0.7%,x,-4.8
CCCC(C(=O)NC1CCCC1)N(C(=O)Cn1nnc(-c2ccc(C)o2)n1)C1CCCC1 (centres undefined),x,-12.9,u,25.9µM*,x,-1.8
N#C/C(=C\c1ccc[nH]1)C(=O)Nc1ccccc1[N+](=O)[O-],82.9%,66.6*,x,x,-11.5%,22.5*

# Screening results (PubChem)
